Only a selection was taken, and hits are over-represented in it overall.
Tb PGK inh – blocks T. brucei phosphoglycerate kinase | P07378 | PGK/GAPDH coupled, Kinase-Glo luminescence, 60 min | Potency, µM (doses to about 57.5 µM), without a hit: top-dose activity change, negative = inhibition, hits mostly inhibitors | 380,000 tested, 0.043% active | AID 602233; also: potency is read from the fitted curve at half-maximal effect; nearly all actives have a fitted effect of over 60% in size
Target sequence (P07378 whole entry, looked up): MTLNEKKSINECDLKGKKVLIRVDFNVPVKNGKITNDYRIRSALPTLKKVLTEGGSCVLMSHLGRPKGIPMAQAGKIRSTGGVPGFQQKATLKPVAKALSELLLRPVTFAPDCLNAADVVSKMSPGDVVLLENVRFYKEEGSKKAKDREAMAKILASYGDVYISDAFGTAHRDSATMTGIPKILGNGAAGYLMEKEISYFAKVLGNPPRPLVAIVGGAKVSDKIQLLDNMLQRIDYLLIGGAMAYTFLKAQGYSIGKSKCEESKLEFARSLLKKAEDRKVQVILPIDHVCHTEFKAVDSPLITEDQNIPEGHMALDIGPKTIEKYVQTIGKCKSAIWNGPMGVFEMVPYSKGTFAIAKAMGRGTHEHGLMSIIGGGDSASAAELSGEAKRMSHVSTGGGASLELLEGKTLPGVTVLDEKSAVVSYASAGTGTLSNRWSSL
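Luminescent ATP detection (Kinase-Glo Plus) follows a 60-minute room-temperature incubation, with wells lacking PGK as controls. Buffer: 100 mM TEA (pH 7.6), 5 mM MgCl2, 0.01% Tween-20. Coupling enzyme GAPDH (100 nM final) supplies unstable 1,3-BPG in-well.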
PI5P4K alpha inh – PI5P4K alpha (human) kinase inhibition | max response, % | P48426 | AID 652105 | PI5P4Kalpha enzyme, ADP-Glo luminescence, 60 min; stronger effect = lower value | 330,000 tested, 1.2% active; active = max response of -50% or lower; inconclusive = between -30% and -50%; inactive = -30% or higher; also: value at the top dose of about 77 µM
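Reactions run in 0.038 M HEPES pH 7.4, 0.28 mM EGTA, 0.1% CHAPS and 5% DMSO, with PI5P4Kalpha, substrate, compound and 5 microM ATP final, one hour at room temperature. Readout is ADP-Glo luminescence.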
PI4K2A inh – blocks human PI4K2A kinase activity. Q9BTU6. purified PI4K2A, ADP-Glo luminescence, 1 h; stronger effect = lower value. activity change, negative = inhibition, % at 76.9 µM. 420,000 tested, 0.13% active; in the data active = activity change below about -50%; inconclusive = mostly about -30% to -49%;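 also: -100% = wells without enzyme as full effect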
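PI4K2A activity was measured by ADP-Glo luminescence: enzyme (4 ug/mL stock) and phosphatidylinositol (1.2 mM stock) in Tris pH 7.5/MgCl2/EGTA/Triton X-100 buffer were reacted with ATP (300 microM stock) for one hour at ambient temperature.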
Tb PFK inh – blocks T. brucei phosphofructokinase. O15648. T. brucei PFK, ADP-Glo luminescence. Potency, µM (highest dose often 57.5 µM), inactives show at the top dose activity, negative = inhibition, most hits filed as inhibitors. 330,000 tested, 0.17% active. AID 485367;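 also: potency is read from the fitted curve at half-maximal effect; 0% = uninhibited 1x PFK enzyme wells and -100% = no-enzyme wells; nearly all actives have a fitted effect of over 60% in size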
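Compounds were pin-transferred as a titration series up to 57 uM into substrate buffer (0.5 mM F6P, 0.1 mM ATP, pH 8.0), then 1.25 nM PFK was added and reactions ran 45 min before ADP-Glo detection.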
Pin1 inh – human Pin1 inhibition | Q13526 | Pin1 FP peptide displacement, HiFluor488, 10 min | Potency, µM (titrated, usually from 115 µM), for inactives: top-dose activity, negative = inhibition, most hits filed as inhibitors | 390,000 tested, 0.009% active | AID 504891; active = well fitted inhibition curve with a large enough effect in the polarisation, with a control signal flat, not every such curve was filed as active; inconclusive = small, poorly fitted or top-dose-only effect, or effect the other way, or a change in a side signal; inactive = no such curve, though single readings can be large or run the other way; the % refers to the polarisation; also: potency is read from the fitted curve at half-maximal effect
Target sequence (Q13526 whole entry, looked up): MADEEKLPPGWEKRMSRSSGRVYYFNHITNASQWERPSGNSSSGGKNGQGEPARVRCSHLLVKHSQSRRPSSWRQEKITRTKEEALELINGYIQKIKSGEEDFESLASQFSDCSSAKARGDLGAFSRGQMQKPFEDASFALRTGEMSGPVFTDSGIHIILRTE
An asterisk follows results filed as active; ! = repeats disagree; [ ] = dose if it differs, or a comment. Unless noted, calls follow the shape of the dose curve; as a rule, active = well fitted curve in the direction sought with a large enough effect; inconclusive = small, poorly fitted or top-dose-only effect, or another doubt; inactive = no such curve, though single readings can be large; an effect the other way counts as inactive or inconclusive. Unless noted, % is scaled to controls: 0 for no effect and ±100 for the full control effect.

Results for O=C(NC1CCCCN(Cc2cccc(Cl)c2)C1=O)C1CCCCC1 (stereo unspecified) ?
PI4K2A inh: 1

Results for CCOC(=O)c1cccc(NC(=O)COc2ccc([N+](=O)[O-])cc2)c1 ?
PI4K2A inh: -1; Tb PFK inh: -14%; Pin1 inh: 1%

What do the screens show for `Oc1ccc(N=C/C=C/c2cccc(Br)c2)cc1-c1nc2ccccc2s1`?
Tb PGK inh: -6%; PI5P4K alpha inh: -59*; PI4K2A inh: 5; Tb PFK inh: 0%; Pin1 inh: -5%

How did O=C(O)C1Nc2c(O)cccc2C2C=CCC12 (stereo unspecified) do in these assays?
Tb PGK inh: inconclusive; PI5P4K alpha inh: -81*; PI4K2A inh: inconclusive; Tb PFK inh: inconclusive

Results for CC1=NNC(=O)C1CC(=O)N/N=C(/C)c1cccc([N+](=O)[O-])c1 (stereo unspecified) ?
Tb PGK inh: 3%; PI5P4K alpha inh: -3; PI4K2A inh: -5; Tb PFK inh: -4%; Pin1 inh: 0%

Results for Cc1ccc(-c2nc3ncccc3o2)cc1NC(=O)C(C)(C)C ?
Tb PGK inh: inactive; PI5P4K alpha inh: -2; PI4K2A inh: -3; Tb PFK inh: 1%; Pin1 inh: -2%

How did CCCn1c(SCC(=O)c2cc(C)n(C3CC3)c2C)n[nH]c1=O do in these assays?
Tb PGK inh: inactive; PI5P4K alpha inh: 0; PI4K2A inh: -4; Tb PFK inh: -6%; Pin1 inh: 1%

Results for O=C1C(O)CC2c3ccccc3CC3(CCCC3)N12 (stereo unspecified) ?
Tb PGK inh: -1%; PI5P4K alpha inh: -5; PI4K2A inh: -10; Tb PFK inh: 3%; Pin1 inh: -14%

How did Cc1ccc(SCc2noc(-c3c(C)noc3C)n2)cc1 do in these assays?
Tb PGK inh: inactive; PI5P4K alpha inh: 0; PI4K2A inh: -3; Tb PFK inh: -14%; Pin1 inh: 0%

What do the screens show for `CN(C)/C=C/c1[nH]c(=O)[nH]c(=O)c1[N+](=O)[O-]`?
Tb PGK inh: -10%; PI5P4K alpha inh: -80*; PI4K2A inh: 0; Tb PFK inh: -4%; Pin1 inh: 1%

Results for CN(C)c1ccccc1-c1csc(N2CCC(C(N)=O)CC2)n1 ?
Tb PGK inh: 0%; PI4K2A inh: 0; Tb PFK inh: 2%; Pin1 inh: -10%

How did CCN=C1S/C(=C\c2cc(Br)c(O)c(OC)c2)C(=O)N1CC do in these assays?
Tb PGK inh: -2%; PI5P4K alpha inh: -73*; PI4K2A inh: 1; Tb PFK inh: 5%; Pin1 inh: 96%

How did Cc1cc(C)nc(N/N=C/c2sccc2C)n1 do in these assays?
Tb PGK inh: 2%; PI5P4K alpha inh: -53*; PI4K2A inh: 0; Tb PFK inh: 0%; Pin1 inh: -3%

How did CC(/C=N/n1c(-c2n[nH]c3c2CCC3)n[nH]c1=S)=C\c1ccco1 do in these assays?
Tb PGK inh: -8%; PI5P4K alpha inh: -59*; PI4K2A inh: -4; Tb PFK inh: -29%; Pin1 inh: inconclusive

Results for O=C1/C(=C\c2ccco2)SC(=S)N1c1ccc(O)cc1 ?
Tb PGK inh: -2%; PI5P4K alpha inh: -11; PI4K2A inh: 5; Tb PFK inh: -11%; Pin1 inh: 2%

What do the screens show for `O=c1cc(-c2nn[nH]n2)[nH]c(=O)[nH]1`?
Tb PGK inh: -10%; PI5P4K alpha inh: -70*; PI4K2A inh: -5; Pin1 inh: 3%

How did O=C(O)CCCNc1cc(N2CCN(C(=O)c3ccco3)CC2)c2noc3c2c1C(=O)c1ccccc1-3 do in these assays?
Tb PGK inh: -20%; PI5P4K alpha inh: inconclusive; PI4K2A inh: inconclusive; Tb PFK inh: inconclusive; Pin1 inh: inconclusive

Results for COc1cccc(/C=N/Nc2cc(N3CCOCC3)ncn2)c1O ?
Tb PGK inh: -10%; PI5P4K alpha inh: -98*; PI4K2A inh: -2; Tb PFK inh: 1%; Pin1 inh: 17%

Results for O=C(CSc1ccsc1[N+](=O)[O-])N1CCN(c2ccccn2)CC1 ?
Tb PGK inh: -14%; PI5P4K alpha inh: -51*; PI4K2A inh: -6; Tb PFK inh: -7%; Pin1 inh: inconclusive

Results for COc1ccccc1C=C1CCc2ccccc2C1=O ?
PI5P4K alpha inh: -11; PI4K2A inh: -63*

Results for O=C(O)CCC(=O)NNC(=O)COc1ccc(Cl)cc1Cl ?
Tb PGK inh: inactive; PI5P4K alpha inh: 12; PI4K2A inh: 6; Tb PFK inh: -4%; Pin1 inh: 9%

Results for COc1ccc(OC)c(NC(=O)c2c(NC(=O)CCC(=O)O)sc3c2CCCCC3)c1 ?
Tb PGK inh: -5%; PI5P4K alpha inh: -13; PI4K2A inh: 2; Tb PFK inh: -10%; Pin1 inh: -4%

How did COc1cc(/C=C2\Oc3cc(O)ccc3C2=O)ccc1O do in these assays?
Tb PGK inh: -5%; PI5P4K alpha inh: -61*; PI4K2A inh: 0; Tb PFK inh: 10%; Pin1 inh: inconclusive

Results for COc1cc(/C=C(\C#N)c2nc3ccc(C)cc3[nH]2)cc([N+](=O)[O-])c1O ?
Tb PGK inh: -16%; PI5P4K alpha inh: -88*; PI4K2A inh: -4; Tb PFK inh: 12%

Results for CC1(C)Cc2nc(-c3ccccc3)nc(NNC(=O)c3ccco3)c2CO1 ?
Tb PGK inh: -7%; PI5P4K alpha inh: -12; PI4K2A inh: -3; Tb PFK inh: -4%; Pin1 inh: 6%

What do the screens show for `CCN(CC)c1ccc2c(-c3ccc(S(=O)(=O)O)cc3S(=O)(=O)[O-])c3ccc(=[N+](CC)CC)cc-3oc2c1`?
Tb PGK inh: inconclusive; PI5P4K alpha inh: -51*; PI4K2A inh: inconclusive; Tb PFK inh: -3%; Pin1 inh: inconclusive

What do the screens show for `O=C(N/N=C/C=C/c1ccco1)c1ccncc1`?
Tb PGK inh: 4%; PI5P4K alpha inh: -28; PI4K2A inh: -12; Tb PFK inh: -11%; Pin1 inh: 4%

Results for CN(C)S(=O)(=O)c1cccc(NC(=S)N/N=C/c2cccc(O)c2)c1 ?
Tb PGK inh: 8%; PI5P4K alpha inh: -2; PI4K2A inh: 1; Tb PFK inh: -1%; Pin1 inh: 9%
